The source made the active and inactive calls. Rule for the calls: active = hit-call score of the fitted dose curve at least 0.9, where 1 is the maximum; inactive = score below 0.9.

What all share (settings): mRNA level, 48 h; actives raise or lower the signal
Read-out in test [1]: Glutathione S-transferase M3 (GSTM3), GSTM3 (gene 2947)
The test is described as follows: LTEA_HepaRG_GSTM3: Life Technologies and Expression Analysis (LTEA) Assay for Glutathione S-transferase M3 (GSTM3) using HepaRG (AID 2283501). The method in brief:
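Expression of GSTM3 is determined by qRT-PCR in human liver HepaRG cells treated 48 h with an 8-point half-log range from 100 uM in 0.5% DMSO.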

Read-out in test [2]: Heat shock 70 kDa protein 1 (HSPA1A), gene 3303
Nature of the test: LTEA_HepaRG_HSPA1A: Life Technologies and Expression Analysis (LTEA) Assay for Heat shock 70 kDa protein 1 (HSPA1A) using HepaRG (AID 2283502). An outline of the steps: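 HSPA1A induction in human HepaRG liver cells is measured after 48 h of chemical treatment (100 uM maximum, 0.5% DMSO vehicle). Expression comes from qRT-PCR normalized to endogenous controls.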

Read-out in test [3]: Hypoxia-inducible factor 1-alpha (Homo sapiens) (UniProt Q16665)
Nature of the test: LTEA_HepaRG_HIF1A: Life Technologies and Expression Analysis (LTEA) Assay for Hypoxia-inducible factor 1 (HIF1A) Trancription factor using HepaRG (AID 2283503).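 Note: HIF1A transcript by TaqMan qRT-PCR normalized to ACTB GAPDH and POLR2A.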 The method in brief: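 HepaRG, 48 h exposure, 8-pt half-log series from 100 uM, 0.5% DMSO vehicle, duplicates. Readout: HIF1A transcript by qRT-PCR (Fluidigm array), housekeeping-normalised. Bidirectional curve fit vs DMSO baseline.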

Read-out in test [4]: 3-Hydroxy-3-Methylglutaryl-CoA Synthase 2 (HMGCS2), HMGCS2 (gene 3158)
The test is described as follows: LTEA_HepaRG_HMGCS2: Life Technologies and Expression Analysis (LTEA) Assay for 3-Hydroxy-3-Methylglutaryl-CoA Synthase 2 (HMGCS2) using HepaRG (AID 2283504). The method in brief:
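This steatosis marker was read as HMGCS2 mRNA change in HepaRG cells treated 48 h with up to 100 uM chemical. Normalisation used housekeeping genes; activity in either direction was fitted relative to 0.5% DMSO vehicle.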

Read-out in another test: HGF (gene 3082)
Nature of the test: LTEA_HepaRG_HGF: Life Technologies and Expression Analysis (LTEA) Assay for Hepatocyte Growth Facto (HGF) using HepaRG (AID 2283505). The method in brief:
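Using HepaRG monolayers kept in 0.5% DMSO, chemicals were tested in duplicate over eight half-log concentrations from 100 uM for 48 h. Endpoint: HGF mRNA change relative to DMSO, normalized to ACTB/GAPDH/POLR2A.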

Read-out in test [5]: Insulin Like Growth Factor 1 (IGF1), IGF1 (gene 3479)
The test is described as follows: LTEA_HepaRG_IGF1: Life Technologies and Expression Analysis (LTEA) Assay for Insulin Like Growth Factor 1 (IGF1) using HepaRG (AID 2283506). An outline of the steps: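 Using human HepaRG liver cells, IGF1 transcript induction or suppression is measured 48 h after dosing across eight concentrations capped at 100 uM. Values derive from bidirectional concentration-response fitting with DMSO as baseline.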

Read-out in test [6]: Intercellular Adhesion Molecule 1 (ICAM1), ICAM1 (gene 3383)
Nature of the test: LTEA_HepaRG_ICAM1: Life Technologies and Expression Analysis (LTEA) Assay for Intercellular Adhesion Molecule 1 (ICAM1) using HepaRG (AID 2283507). An outline of the steps:
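Using the human liver line HepaRG, compounds are tested in duplicate over 48 h at concentrations up to 100 uM. Expression is determined by TaqMan qRT-PCR, normalized to endogenous controls, and analysed relative to 0.5% DMSO vehicle.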

Read-out in test [7]: Insulin-like growth factor-binding protein 1 (IGFBP1), IGFBP1 (gene 3484)
Nature of the test: LTEA_HepaRG_IGFBP1: Life Technologies and Expression Analysis (LTEA) Assay for Insulin-like growth factor-binding protein 1 (IGFBP1) using HepaRG (AID 2283508). The method in brief: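 HepaRG, 48 h, 8 conc. (max 100 uM, half-log), duplicates, 0.5% DMSO. Readout: TaqMan qRT-PCR, ACTB/GAPDH/POLR2A normalisation. Fit: bidirectional vs DMSO.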

Read-out in test [8]: Interleukin 6 (IL6), IL6 (gene 3569)
Nature of the test: LTEA_HepaRG_IL6: Life Technologies and Expression Analysis (LTEA) Assay for Interleukin 6 (IL6) using HepaRG (AID 2283509). The method in brief: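 HepaRG, ~100,000 cells/well, 48 h pre-culture; serum-free induction medium; cmpd 8-pt half-log from 100 uM, 0.5% DMSO, duplicate, 48 h. Lysis in RLT, TaqMan qRT-PCR; gain or loss vs DMSO.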

Read-out in test [9]: Potassium channel subfamily K member 1 (KCNK1), KCNK1 (gene 3775)
Nature of the test: LTEA_HepaRG_KCNK1: Life Technologies and Expression Analysis (LTEA) Assay for Potassium channel subfamily K member 1 (KCNK1) using HepaRG (AID 2283511). The method in brief:
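Gain or loss of KCNK1 mRNA is the read-out, quantified by qRT-PCR against three housekeeping genes after 48 h chemical treatment of human HepaRG liver cells. Concentrations ran from 100 uM downward in half-log steps, vehicle 0.5% DMSO.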

Read-out in test [10]: Keratin 19 (KRT19), KRT19 (gene 3880)
Nature of the test: LTEA_HepaRG_KRT19: Life Technologies and Expression Analysis (LTEA) Assay for Keratin 19 (KRT19) using HepaRG (AID 2283512). The method in brief: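 Readout is qRT-PCR of KRT19 mRNA, normalized to ACTB, GAPDH and POLR2A, from HepaRG cells treated 48 h with eight-point half-log dilutions topping at 100 uM. Activity in either direction is scored relative to 0.5% DMSO vehicle.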

Read-out in test [11]: JUN Transcription Factor, JUN (gene 3725)
The test is described as follows: LTEA_HepaRG_JUN: Life Technologies and Expression Analysis (LTEA) Assay for JUN Transcription Factor using HepaRG (AID 2283513). The method in brief: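 Human HepaRG liver cells receive test chemicals in 0.5% DMSO for 48 h across an eight-point range topping at 100 uM. Expression changes in JUN are scored in both directions against the DMSO vehicle.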

Read-out in test [12]: Lipase C (LIPC), LIPC (gene 3990)
The test is described as follows: LTEA_HepaRG_LIPC: Life Technologies and Expression Analysis (LTEA) Assay for Lipase C (LIPC) using HepaRG (AID 2283514). An outline of the steps: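 Read-out is LIPC transcript level by TaqMan qRT-PCR, normalized to three housekeeping genes, after 48 h chemical treatment of human HepaRG liver cells. Curves span eight concentrations topping at 100 uM; activity in either direction scored relative to 0.5% DMSO.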

Read-out in test [13]: Lipoprotein lipase (LPL), LPL (gene 4023)
Nature of the test: LTEA_HepaRG_LPL: Life Technologies and Expression Analysis (LTEA) Assay for Lipoprotein lipase (LPL) using HepaRG (AID 2283515). The method in brief:
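Read-out is LPL transcript level by qRT-PCR, normalized to three housekeeping genes and fitted bidirectionally against the DMSO control. Human HepaRG cells received chemicals for 48 h at up to 100 uM.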

Read-out in test [14]: MicroRNA 122 (MIR122), gene 406906
Nature of the test: LTEA_HepaRG_MIR122: Life Technologies and Expression Analysis (LTEA) Assay for MicroRNA 122 (MIR122) using HepaRG (AID 2283516). Note: the transcript read is the microRNA miR-122. The method in brief:
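HepaRG, 48 h exposure, 8-pt half-log from 100 uM, 0.5% DMSO; TaqMan qRT-PCR; bidirectional fit vs DMSO.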

Read-out in test [15]: matrix metalloproteinase-10 (MMP10), MMP10 (gene 4319)
The test is described as follows: LTEA_HepaRG_MMP10: Life Technologies and Expression Analysis (LTEA) Assay for matrix metalloproteinase-10 (MMP10) using HepaRG (AID 2283517). The method in brief: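 Gain or loss of MMP10 mRNA is fitted relative to the 0.5% DMSO vehicle. The human hepatic line HepaRG receives a 48-hour serum-free exposure, in duplicate, with a maximum concentration of 100 uM.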

Read-out in a further test: MYC, MYC (gene 4609)
Nature of the test: LTEA_HepaRG_MYC: Life Technologies and Expression Analysis (LTEA) Assay for MYC using HepaRG (AID 2283518). An outline of the steps: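 Expression changes were scored by TaqMan qRT-PCR with ACTB, GAPDH and POLR2A normalization. Cultures in serum-free induction medium received duplicate 8-point concentration series, highest 100 uM, for 48 h; DMSO (0.5%) served as baseline.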

Read-out in test [16]: matrix metalloproteinase-3 (MMP3), MMP3 (gene 4314)
Nature of the test: LTEA_HepaRG_MMP3: Life Technologies and Expression Analysis (LTEA) Assay for matrix metalloproteinase-3 (MMP3) using HepaRG (AID 2283519). The method in brief: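 HepaRG, human; 48 h dosing, 8 conc. (max 100 uM, half-log), duplicate, 0.5% DMSO. Readout: MMP3 transcript by Fluidigm TaqMan qRT-PCR, ACTB/GAPDH/POLR2A-normalised. Gain or loss fitted vs DMSO.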

Read-out in test [17]: Paternally Expressed 10 (PEG10), PEG10 (gene 23089)
Nature of the test: LTEA_HepaRG_PEG10: Life Technologies and Expression Analysis (LTEA) Assay for Paternally Expressed 10 (PEG10) using HepaRG (AID 2283520).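 For AC50: differentiated HepaRG human liver cells in serum-free induction medium with 0.5% DMSO; PEG10 transcript by qRT-PCR normalised to ACTB GAPDH and POLR2A.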 The method in brief: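 Chemicals tested on HepaRG cells for 48 h, highest concentration 100 uM. PEG10 expression assessed by qRT-PCR relative to DMSO control.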

Read-out in test [18]: Interleukin 6 Receptor (IL6R), IL6R (gene 3570)
Nature of the test: LTEA_HepaRG_IL6R: Life Technologies and Expression Analysis (LTEA) Assay for Interleukin 6 Receptor (IL6R) using HepaRG (AID 2283510). An outline of the steps:
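Concentration-response in human liver HepaRG cells: eight concentrations from 100 uM downward by half-logs, 48 h exposure, 0.5% DMSO vehicle. IL6R mRNA change measured by qRT-PCR and fitted in both directions relative to vehicle.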

Sequence of Hypoxia-inducible factor 1-alpha (Homo sapiens) (Q16665 whole entry, looked up): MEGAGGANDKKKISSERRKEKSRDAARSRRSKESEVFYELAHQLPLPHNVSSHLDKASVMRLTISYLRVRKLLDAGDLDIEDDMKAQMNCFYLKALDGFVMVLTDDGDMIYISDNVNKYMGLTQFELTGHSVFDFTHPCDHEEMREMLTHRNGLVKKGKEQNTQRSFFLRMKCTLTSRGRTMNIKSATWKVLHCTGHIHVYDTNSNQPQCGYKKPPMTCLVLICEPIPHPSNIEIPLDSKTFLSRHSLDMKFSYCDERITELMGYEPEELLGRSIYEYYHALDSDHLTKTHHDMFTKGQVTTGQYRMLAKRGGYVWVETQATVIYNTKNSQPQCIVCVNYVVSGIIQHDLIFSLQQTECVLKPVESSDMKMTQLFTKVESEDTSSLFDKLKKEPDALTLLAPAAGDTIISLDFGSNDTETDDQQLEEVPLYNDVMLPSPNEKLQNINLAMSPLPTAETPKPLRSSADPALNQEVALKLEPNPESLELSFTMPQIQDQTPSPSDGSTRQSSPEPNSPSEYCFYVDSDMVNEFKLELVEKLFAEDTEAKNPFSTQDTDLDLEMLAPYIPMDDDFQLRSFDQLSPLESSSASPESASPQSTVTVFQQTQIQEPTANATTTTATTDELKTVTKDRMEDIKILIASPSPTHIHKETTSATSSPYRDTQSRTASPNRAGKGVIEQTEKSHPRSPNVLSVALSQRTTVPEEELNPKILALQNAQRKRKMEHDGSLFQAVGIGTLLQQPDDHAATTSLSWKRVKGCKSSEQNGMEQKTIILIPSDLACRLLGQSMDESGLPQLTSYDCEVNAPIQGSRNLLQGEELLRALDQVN

As to `Fc1ccc(Oc2ccnc3cc(Cl)cc(Cl)c23)cc1`, the call (in test [1]; in test [2]; in test [3]; in [4]; with HGF (gene 3082); in [6]) was inactive. Besides, the outcome in test [9] is “inactive”; in [11] it was “inactive”; in test [13], “inactive”; in test [14] it was “inactive”; in test [15], “inactive”; in the test with MYC, MYC (gene 4609), “inactive”. The outcome in test [16] was inactive. In addition, the AC50 in test [5] is 50 µM (active); in [7] it was 57.2 µM (active); in test [8] it was 77.4 µM (active); in test [10], 50 µM (active); in test [12], 78.8 µM (active); in test [17] it was 33.5 µM (active).
For `CS/C(C)=N/OC(=O)N(C)SN(C)C(=O)O/N=C(\C)SC`, the result (in test [1]; in [2]; in [3]; in [4]; with HGF (gene 3082); in [5]) was inactive. In addition, the result in test [6], in [7], in test [8], in test [18], in test [9] and in test [10] was inactive. The outcome in test [11] is “inactive”; in test [12], “inactive”; in [13] it was “inactive”; in [14], “inactive”; in [15], “inactive”; with MYC, MYC (gene 4609), “inactive”. In addition, the outcome in test [16] and in [17] was inactive.
Consider `CC(C)Oc1cc(-n2nc(C(C)(C)C)oc2=O)c(Cl)cc1Cl`, for which the outcome (in test [1]; in test [2]; in test [3]; with HGF (gene 3082); in test [6]; in [8]) was inactive. Besides, the result in test [18], in test [9], in test [11], in [15] and in [16] was inactive. Besides, the AC50 in test [4] is 61.9 µM (active); in [5], 28.7 µM (active); in test [7], 76.8 µM (active); in test [10], 50 µM (active); in test [12], 50 µM (active); in test [13], 85.5 µM (active). Moreover, the AC50 was 50 µM (active) in [14]; 89.1 µM (active) in the test with MYC, MYC (gene 4609); 5.57 µM (active) in [17].
